{"source": "PubChem BioAssay (Tox21)", "note": "Results filed as inconclusive are left out. The source made the active and inactive calls. The call rests on the fitted dose curve. On the % scale 0 is the no-effect control and ±100 the full control effect."}
{"assay": "qHTS assay to identify small molecule agonists of H2AX - cell viability counter screen (AID 1224847); further: top concentration of the series differs between compounds; nearly all actives have a fitted effect of over 30% in size", "conditions": "CHO-K1 viability, CellTiter-Glo luminescence, 3 h; series mostly up to 154 µM; activity change, negative = cytotoxicity: at the top concentration", "text": "National Center for Advancing Translational Sciences [NCATS]\nNIH Chemical Genomics Center [NCGC]\nU.S. Environmental Protection Agency [EPA]\nNational Institutes of Environmental Health Sciences [NIEHS]\nNational Toxicology Program [NTP]\nU.S. Food and Drug Administration [FDA]\nHTRF phospho-H2AX (Ser139) assay (Cisbio Bioassays, US) enables the quantitative detection of the histone variant H2AX when phosphorylated on serine 139. When double-stranded DNA breaks, either by ionizing radiation or endogenous physiological processes, H2AX becomes phosphorylated at Ser139. This phospho-Ser139 serves as a sensitive biomarker for the detection of such breaks, localizing the site of DNA repair. So, HTRF phospho-H2AX Ser139 is a pertinent assay to study genome stability, the cell cycle, DNA repair, and it serves as a biomarker for cancer, and to understand aging. Wild type CHO-K1 cells were used to identify the inducers of Phospho-H2AX Ser 139 from the Tox21 compound collections. Also cytotoxicity of the Tox21 10K compound library against the CHO-K1 cell line was tested by measuring the cell viability using CellTiter-Glo assay (Promega, Madison, WI).\nTox21 Assay Protocol Summary:\nThe CHO-K1 cells suspended in culture medium containing 10% FBS were dispensed at 1000 cells/ 3 ul/well in 1536-well white wall/solid bottom plates (Greiner Bio-One North America, NC) using a Multidrop Combi (Thermo Fisher Scientific Inc., Waltham, MA). After the assay plates were incubated at 37C overnight, 23 nl of compounds at 15 concentrations (from 5-48 columns) or positive control (from 1 to 4 columns) were transferred to the assay plates using a Pintool station (Wako, San Diego, CA) into each well resulting in a final DMSO concentration of 0.76%. After 3hr incubation at 37C, 3 uL/well CellTiter-Glo luminescent cell viability reagent (Promega Corporation, Madison, WI) was added using a Flying Reagent Dispenser (FRD) (Aurora Discovery, CA). After incubation at room temperature for 30 min, the luminescence intensity was read using a ViewLux plate reader (PerkinElmer, Waltham, MA)."}
{"smiles": "CC(C(=O)O)c1cccc(Oc2ccccc2)c1", "note": "(stereo not given)", "activity change, negative = cytotoxicity": "1.36% [at 70.9 µM] (inactive)"}
{"smiles": "CC(=O)C1CCCCC1=O", "note": "(stereo not given)", "activity change, negative = cytotoxicity": "4.21% (inactive)"}
{"smiles": "CC/C=C\\CCOC(C)OCC", "note": "(stereo not given)", "activity change, negative = cytotoxicity": "-1.98% [at 70.9 µM] (inactive)"}
{"smiles": "NCCCC(N)(C(=O)O)C(F)F", "note": "(stereo not given)", "activity change, negative = cytotoxicity": "0.68% [at 70.9 µM] (inactive)"}
{"smiles": "Nc1ccncc1N", "activity change, negative = cytotoxicity": "-0.431% [at 70.9 µM] (inactive)"}
{"smiles": "C1CCC2(CCCCO2)OC1", "activity change, negative = cytotoxicity": "-1.34% (inactive)"}
{"smiles": "CC(C)C(=O)OC(=O)C(C)C", "activity change, negative = cytotoxicity": "-0.172% (inactive)"}
{"smiles": "CC12CCC(C(=O)C1=O)C2(C)C", "note": "(stereo not given)", "activity change, negative = cytotoxicity": "-1.17% (inactive)"}
{"smiles": "[O-][n+]1cccc(CO)c1", "activity change, negative = cytotoxicity": "0.0206% [at 70.9 µM] (inactive)"}
{"smiles": "CCC(C(=O)NC(=O)NC(C)=O)c1ccccc1", "note": "(stereo not given)", "activity change, negative = cytotoxicity": "1.82% [at 70.9 µM] (inactive)"}
{"smiles": "COc1cc(C)nc(-n2nc(C)cc2OC)n1", "activity change, negative = cytotoxicity": "4.3% [at 70.9 µM] (inactive)"}
{"smiles": "CCN[C@@H]1C[C@H](N)[C@@H](OC2OC(CN)=CCC2N)[C@H](O)[C@H]1O[C@H]1OC[C@](C)(O)[C@H](NC)[C@H]1O", "note": "(stereo not given in full)", "activity change, negative = cytotoxicity": "4.57% [at 0.582 µM] (inactive)"}
{"smiles": "CC(C)[C@H]1CC[C@@H](C)CC1=O", "activity change, negative = cytotoxicity": "-1.11% (inactive)"}
{"smiles": "CC(=O)Oc1cccc(C)c1", "activity change, negative = cytotoxicity": "3.3% [at 70.9 µM] (inactive)"}
{"smiles": "Cc1ccc(-c2ccccc2C#N)cc1", "activity change, negative = cytotoxicity": "2.46% [at 70.9 µM] (inactive)"}
{"smiles": "c1coc(CNc2ncnc3nc[nH]c23)c1", "activity change, negative = cytotoxicity": "1.18% (inactive)"}
{"smiles": "CN1CCC(=C2c3ccccc3CCc3cccnc32)CC1", "activity change, negative = cytotoxicity": "1.43% [at 70.9 µM] (inactive)"}
{"smiles": "CCCCc1ccc2c(n1)[C@@H](c1ccc(OC)cc1C[C@H](C)C(=O)O)[C@H](C(=O)O)[C@H]2c1ccc2c(c1)OCO2", "activity change, negative = cytotoxicity": "0.607% (inactive)"}
{"smiles": "NC(=O)N[C@@H](CCC(=O)O)C(=O)O", "activity change, negative = cytotoxicity": "0.325% [at 70.9 µM] (inactive)"}
{"smiles": "C=CC(=O)OCCCl", "activity change, negative = cytotoxicity": "-1.94% (inactive)"}
{"smiles": "Clc1cc(Cl)cc(Cl)c1", "activity change, negative = cytotoxicity": "0.957% (inactive)"}
{"smiles": "O=C1c2ccccc2C(=O)c2cc(O)ccc21", "activity change, negative = cytotoxicity": "1.56% (inactive)"}
{"smiles": "O=C(O)c1cc(C(=O)O)cc(C(=O)O)c1", "activity change, negative = cytotoxicity": "-0.806% (inactive)"}
{"smiles": "CNC(=O)Nc1ccc(Cl)c(Cl)c1", "activity change, negative = cytotoxicity": "1.6% (inactive)"}
{"smiles": "CCN1C=CN(C)C1C", "note": "(stereo not given)", "activity change, negative = cytotoxicity": "-2.76% (inactive)"}
{"smiles": "CC(C)COC(=O)c1ccc(N)cc1", "activity change, negative = cytotoxicity": "4.55% [at 70.9 µM] (inactive)"}
{"smiles": "CN(C)CCCN(C)CCCN(C)C", "activity change, negative = cytotoxicity": "-0.98% (inactive)"}
{"smiles": "c1ccc(CCc2ccccc2)cc1", "activity change, negative = cytotoxicity": "-1.52% (inactive)"}
{"smiles": "COc1cc2c(cc1OC)-c1cc3ccc(OC)c(OC)c3c[n+]1CC2", "activity change, negative = cytotoxicity": "0.0814% (inactive)"}
{"smiles": "Cc1c(N)c(=O)n(-c2ccccc2)n1C", "activity change, negative = cytotoxicity": "-0.664% [at 70.9 µM] (inactive)"}
{"smiles": "CC(C)(C#N)Nc1nc(Cl)nc(NC2CC2)n1", "activity change, negative = cytotoxicity": "1.17% (inactive)"}
{"smiles": "CC(=O)c1cnccn1", "activity change, negative = cytotoxicity": "1.6% (inactive)"}
{"smiles": "Cc1ncc([C@@H](CCCCCCc2ccc3c(n2)NCCC3)CC(=O)O)cn1", "activity change, negative = cytotoxicity": "7.09% (inactive)"}
{"smiles": "O=Cc1cccc(Br)c1", "activity change, negative = cytotoxicity": "0.244% (inactive)"}
{"smiles": "C=COCC1CCC(COC=C)CC1", "note": "(stereo not given)", "activity change, negative = cytotoxicity": "0.443% (inactive)"}
{"smiles": "CN(C)C(=O)Oc1ccc[n+](C)c1", "activity change, negative = cytotoxicity": "2.45% [at 70.9 µM] (inactive)"}
{"smiles": "NC(=O)Cc1cccc2ccccc12", "activity change, negative = cytotoxicity": "0.719% (inactive)"}
{"smiles": "CCCCCCC#CC(=O)OC", "activity change, negative = cytotoxicity": "-0.559% (inactive)"}
{"smiles": "CCCC(=O)O[C@]1(C(=O)CC)CC[C@H]2[C@@H]3CCC4=CC(=O)CC[C@]4(C)[C@H]3[C@@H](O)C[C@@]21C", "activity change, negative = cytotoxicity": "-3.58% [at 70.9 µM] (inactive)"}
{"smiles": "CC(=O)OCC(=O)[C@@]1(O)[C@H](C)C[C@H]2[C@@H]3CCC4=CC(=O)C=C[C@]4(C)[C@@]3(F)[C@@H](O)C[C@@]21C", "activity change, negative = cytotoxicity": "0.899% [at 70.9 µM] (inactive)"}
